# KB-3-1 tox: KB-3-1 parental cell cytotoxicity; AID 1347075; 400,000 tested, 1.4% active; KB-3-1 viability, CellTiter-Glo ATP luminescence, 72 h; Potency, µM (top dose mostly 46.1 µM), most hits filed as cytotoxic; further: on the % scale 0 is the no-effect control and ±100 the full control effect; nearly all actives have a fitted effect of over 60% in size
#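 KB-3-1 cells, DMEM (no phenol red) + 10% FBS; compound by pin transfer, 72 h, 37 °C. Readout: CellTiter-Glo luminescence after 10 min. Data normalized, curve-fitted.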
# HT1080 IDH1KD tx: toxicity to HT-1080 IDH1 knockdown cells (counter line); HT-1080 IDH1 knockdown viability, ATP luminescence, 48 h; Potency, µM (doses to about 46.1 µM), without a hit: at the highest dose activity, negative = toxicity, actives largely listed as cytotoxic; 360,000 tested, 2% active; AID 686971;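 further: 0% = DMSO wells and -100% = cell-free medium wells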
#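 Using the IDH1-knockdown HT-1080 line run in the same batch and compound series as the NT line, viability after 48 h at 37 °C was determined by CellTiter-Glo luminescence and expressed as % activity.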
# MCF10A rerep: inducers of DNA re-replication in MCF 10A breast cells. AID 624296. 350,000 tested, 2.9% active. Potency, µM (doses to about 46.1 µM), for inactives: top-dose activity, positive = re-replication, usual class: activators. MCF 10A DNA re-replication, Hoechst nuclear intensity, 48 h; further: % of control where 0% means no effect; nearly all actives have a fitted effect of over 50% in size
# HT1080-NT tox: kills 2HG-producing HT-1080-NT fibrosarcoma cells | 360,000 tested, 1.6% active | Potency, µM (titrated, usually from 46.1 µM), without a hit: at the top dose activity, negative = less viability, actives largely listed as cytotoxic | AID 686970 | HT-1080-NT fibrosarcoma viability, CellTiter-Glo ATP luminescence, 48 h;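 further: NT is the 2HG producing partner of a matched IDH1 knockdown line; 0% = DMSO-treated cells and -100% = media-only wells without cells; nearly all actives have a fitted effect of over 55% in size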
#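 Compounds were tested in concentration-response format on HT-1080-NT cells for 48 hours at 37 degrees C. Cell viability came from CellTiter-Glo luminescence; curves were classified by r2, response magnitude and activity.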
# SW480 rerep: inducers of DNA re-replication in SW480 colon cancer cells | SW480 DNA re-replication, Hoechst DNA content imaging, 48 h | Potency, µM (titrated, usually from 46.1 µM), without a hit: at the highest dose re-replication activation, most hits filed as activators | 340,000 tested, 1.8% active | AID 624297; further: % of control where 0% means no effect; nearly all actives have a fitted effect of over 55% in size
#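 Per well, 250 cells were exposed to pinned compound for 48 hr. Nuclear DNA was visualised with Hoechst (40 min, 37 C) and total object intensity recorded by fluorescence scanning.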
# KB-V1 MDR tox: KB-V1 MDR subline cytotoxicity; KB-V1 MDR cells viability, CellTiter-Glo, 72 h; Potency, µM (series often up to 46.1 µM), hits mostly cytotoxic; 400,000 tested, 3.4% active; further: on the % scale 0 is the no-effect control and ±100 the full control effect; nearly all actives have a fitted effect of over 60% in size
#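 In this primary screen, KB-V1 cells overexpressing P-gp are incubated with library compounds (lowest to highest concentration) for 72 h at 37 degrees C before a luminescent ATP viability read.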
# Starred values were filed as active, the others as inactive; i = inactive; ? = inconclusive; / = no result given; ! = a repeat was not active; [ ] = another dose, or the depositor's remark. Rows were chosen to be rich in hits. Some 7.9% of all compounds tested hit in one or more screens of this group. The call rests on the fitted dose curve; in most records, active means well fitted curve in the direction sought with a large enough effect; inconclusive means small, poorly fitted or top-dose-only effect, or another doubt; inactive means no such curve, though single readings can be large; an effect the other way counts as inactive or inconclusive. Potency means the concentration at half of the fitted maximal effect.
SMILES,KB-3-1 tox,HT1080 IDH1KD tx,MCF10A rerep,HT1080-NT tox,SW480 rerep,KB-V1 MDR tox
Cc1nc(NCC2CCCO2)nc2c1C(=O)CC(C)(C)C2 (stereo not given),i,5%,?,-13%,2%,21µM*
COc1cc(OC)cc(-c2cc3ccc(OC)cc3cn2)c1,i,?,62%,?,15µM*,?
CCOC(=O)Cn1nnnc1CN(Cc1ccc(OC)cc1)Cc1cc2cc(C)cc(C)c2[nH]c1=O,i,-4%,-2%,-1%,-4%,i
O=C(NCC1CC1)c1cc2c(c(-c3cccc(-c4ccccc4F)c3)n1)[C@H](CCO)N(C(=O)CC1CC1)C2,?,?,/,23µM*,/,?
CC(C(=O)Nc1ccc2c(c1)OCO2)N(C)CC(=O)Nc1ccc(Cl)cc1 (stereo not given),i,-4%,-5%,-1%,-5%,23µM*
COc1ccc(-n2nc([N+](=O)[O-])c(=NC3CCN(Cc4ccccc4)CC3)n2O)cc1,?,-8%,9%,-10%,?,?
CC1=C(C(=O)OC2CCCCCCC2)C(c2cc3c(cc2Br)OCO3)CC(=O)N1 (stereo not given),?,?,5.8µM*,?,?,i
C/C(CCN1CCCCc2nc(C)c(C)cc21)=N\O[C@@H](C)CN1CCCCc2nc(C)c(C)cc21,/,/,23µM*,/,?,/
O=C(CSc1ccc2ccccc2n1)N1CCC(c2noc3ccc(F)cc23)CC1,i,-19%,?,-27%,9%,9.2µM*
CC(C)(C)c1ccc(C2CC2C(=O)N/N=C\c2cc3ccccc3nc2Cl)cc1 (stereo not given),i,4%,11%,9%,-7%,10µM*
C=CCNC(=O)/C(=C/c1cn(-c2ccccc2)nc1-c1cccc([N+](=O)[O-])c1)NC(=O)c1ccccc1,i,11%,0%,5%,?,16µM*
CCC1(c2ccc(C)cc2)NC(=O)N(CC(=O)Nc2cccc(S(=O)(=O)N3CCCC3)c2)C1=O (stereo not given),i,4%,12%,3%,-15%,i
Nc1ccc(C(=O)NN2C(=O)[C@H](Cl)C2c2ccc(Cl)cc2)cc1 (stereo not given in full),?,18µM*,16µM*,?,9.2µM*,?
O=C1N=C2SCCN2C(=O)C1Cc1ccc(Cl)cc1 (stereo not given),/,/,11%,/,-2%,/
Cc1cc(C)nc(OC(C(=O)O)C(OCCc2ccccc2)(c2ccccc2)c2ccccc2)n1 (stereo not given),i,-18%,16%,-22%,1%,i
O=C(COC(=O)c1ccc(NS(=O)(=O)c2cccs2)cc1O)NCc1ccccc1,5.8µM*,3.7µM*,2.3µM*,2.6µM*,7.3µM*,13µM*
CN1CCCCC1(C)C(=O)NCc1cc(Cl)ccc1F (stereo not given),i,8%,/,18%,/,i
COc1ccc(-n2c(NNC(C)=O)nc3sc4c(c3c2=O)CCCC4)cc1,i,-22%,18%,-24%,4%,i
CC(CCc1ccc(O)cc1)NCCC(c1ccccc1)c1ccccc1 (stereo not given),?,21µM*,8%,21µM*,?,?
O=S(=O)(c1ccc(S(=O)(=O)N(Cc2cccs2)CC2CCCO2)cc1)N1CCCCC1 (stereo not given),i,-9%,?,4%,-2%,7.3µM*
O=[N+]([O-])c1ccc(O)c(/C=N/Nc2ccc(Cl)nn2)c1,?,0.21µM*,0.73µM*,?,?,i
Clc1nc2c(-c3ccccc3)nnn2c2ccccc12,?,-26%,3.7µM*,-17%,?,i
CCOC(=O)c1[nH]c(C)c(C(=O)Nc2ccc(C)cc2C)c1C,2.6µM*,12µM*,13µM*,?,10µM*,3.7µM*
Cc1c(C(=O)Nc2ccccn2)oc2c(Cl)cccc12,i,-4%,12%,-7%,-3%,?
CCOC(=O)c1ccc(S(=O)(=O)Nc2nc3cc(S(=O)(=O)NC4=NCCCCC4)ccc3s2)cc1,i,-21%,15%,-18%,18%,i
SMILES,KB-3-1 tox,HT1080 IDH1KD tx,MCF10A rerep,HT1080-NT tox,SW480 rerep,KB-V1 MDR tox
COc1cccc(C(=O)Oc2ccccc2/C=C\C(=O)c2cc3ccccc3o2)c1,?,21µM*,0.58µM*,18µM*,?,i
COc1ccc(N2C(S)=C(C#N)C(=O)NC23CCCCC3)cc1,i,-3%,-10%,-9%,-10%,i
CCOC(=O)c1c(NC(=O)COc2ncnc3ccccc23)sc(C(C)=O)c1C,i,-2%,?,-9%,-2%,i
COc1ccc2oc(C(=O)OCC(=O)N3C(C)CCCC3C)c(C)c2c1 (stereo not given),i,-4%,11%,-6%,3%,i
CNC[C@H](Cc1ccccc1)NC[C@@H](Cc1cccc2ccccc12)NCCc1ccc(C)cc1,7.3µM*,?,?,?,?,?
COc1ccccc1NS(=O)(=O)c1cccc(NC(=O)Nc2ccccc2)c1,?,-9%,17%,-9%,?,21µM*
O=C(c1cccc(S(=O)(=O)N2CCc3ccccc32)c1)N1CCN(c2ccccn2)CC1,6.5µM*,9.2µM*,17%,?,17%,?
CC(C)(C)c1cc(C(=O)NNc2ccc(OC(F)(F)F)cc2)n(Cc2ccccc2)n1,i,7.3µM*,18µM*,?,-35%,?
COc1ccc(C)cc1NC(=O)c1ccc(CN2CCN(c3ccccc3)CC2)cc1,?,7%,?,1%,25%,18µM*
Cc1ccc(C(=O)c2cc([N+](=O)[O-])ccc2N2CC(C)OC(C)C2)cc1 (stereo not given),i,?,22%,18µM*,12µM*,?
O=C(Nc1ccc(NC(=O)c2cccs2)cn1)c1ccccc1,i,3%,2%,-2%,-26%,i
CCCCCCC[n+]1ccc(/C=C/c2c[nH]c3ccccc23)c2ccccc21,7.3µM*,/,/,/,/,?
COc1ccccc1N1CCN(C(=O)c2cc(C)oc2C)CC1,?,-5%,?,2%,25%,?
CN(C)c1ccc(-c2noc(C3CCN(S(=O)(=O)c4cccc(Cl)c4)CC3)n2)cc1,16µM*,-2%,?,6%,-2%,6.5µM*
CC1(C)C(=O)OC(c2ccc([N+](=O)[O-])cc2)C(C)(C)C1=O (stereo not given),i,1%,15%,10%,-16%,?
O=C(CCN1C(=O)c2cccc3cccc(c23)C1=O)N1CCOCC1,i,15%,20%,27%,1%,i
Cc1ccc2cc(CN(Cc3ccco3)C(=O)C3CCCCC3)c(=O)[nH]c2c1C,i,19%,1%,8%,-3%,i

# Source: PubChem BioAssay
